KB-V1 cytotox = qHTS assay for MDR1-selective chemotherapeutics: Primary screen using the drug-selected MDR subline cells KB-V1; KB-V1 MDR cells viability, CellTiter-Glo, 72 h; Potency, µM (top dose mostly 46.1 µM), usual class: cytotoxic; actives 3.4% (n = 400,000); note: potency is the fitted concentration of half-maximal effect; nearly all actives have a fitted effect of over 60% in size
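Luminescent ATP read-out (CellTiter-Glo, 10 min) measures survival of drug-selected KB-V1 MDR cells after 72 h, 37 degrees C compound exposure. Medium: phenol-red-free DMEM, 10% FBS. Values from fitted concentration-response curves.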
HT1080 IDH1KD tx = qHTS for induction of synthetic lethality in tumor cells producing 2HG: qHTS for the HT-1080-IDH1KD cell line | HT-1080 IDH1 knockdown viability, ATP luminescence, 48 h | Potency, µM (highest dose often 46.1 µM), for inactives: at the highest dose activity, negative = toxicity, hits mostly cytotoxic | actives 2% (n = 360,000) | AID 686971, 2013;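 note: potency is the fitted concentration of half-maximal effect; 0% = DMSO wells and -100% = cell-free medium wells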
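Luminescent ATP read-out (CellTiter-Glo, 10 min at room temperature) after 48 h compound exposure at 37 °C gave viability of IDH1-knockdown HT-1080 cells. Activity was normalised to DMSO and cell-free wells, then fitted as concentration-response curves.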
HT1080-NT tox = qHTS for induction of synthetic lethality in tumor cells producing 2HG: qHTS for the HT-1080-NT fibrosarcoma cell line; HT-1080-NT fibrosarcoma viability, CellTiter-Glo ATP luminescence, 48 h; Potency, µM (doses to about 46.1 µM), without a hit: top-dose activity, negative = less viability, most hits filed as cytotoxic; actives 1.6% (n = 360,000); AID 686970, 2013;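 note: NT is the 2HG producing partner of a matched IDH1 knockdown line; potency is the fitted concentration of half-maximal effect; 0% = DMSO-treated cells and -100% = media-only wells without cells; nearly all actives have a fitted effect of over 55% in size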
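Compounds were tested in concentration-response format on HT-1080-NT cells for 48 hours at 37 degrees C. Cell viability came from CellTiter-Glo luminescence; curves were classified by r2, response magnitude and activity.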
KB-3-1 cytotox = qHTS assay for MDR1-selective chemotherapeutics: Primary screen using the parental adenocarcinoma cell KB-3-1; KB-3-1 viability, CellTiter-Glo ATP luminescence, 72 h; Potency, µM (highest dose often 46.1 µM), usual class: cytotoxic; actives 1.4% (n = 400,000); AID 1347075, 2019; note: potency is the fitted concentration of half-maximal effect; nearly all actives have a fitted effect of over 60% in size
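Here the drug-naive KB-3-1 line serves as comparator for MDR sub-line selectivity; cells received compound titrations, 72 h at 37 °C, then CellTiter-Glo readout.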
IL-1B inflam inh = qHTS for Inhibitors of Inflammasome Signaling: IL-1-beta AlphaLISA Primary Screen | THP-1 LPS/ATP IL-1B secretion, AlphaLISA, 16 h; active compounds read low | activity change, % at 57.5 µM | actives 4.7% (n = 360,000) | AID 743279, 2014; in the data active = activity change below about -50%; inconclusive = mostly about -30% to -49%
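Secreted IL-1B measured by AlphaLISA bead assay after 16 h compound exposure of THP-1 cells; compounds (final up to 57.5 uM) added 1 h before LPS (250 ng/mL) and ATP (1.25 mM) stimulation; lower signal means less secretion.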
* marks the source's active call; other numbers are inactive results; ! = not active in a repeat. Most compounds without a hit are left out; they make up all but 8.8% or so of the library. Unless noted, calls come from the whole dose curve; as a rule, active = well fitted curve in the direction sought with a large enough effect; inconclusive = small, poorly fitted or top-dose-only effect, or another doubt; inactive = no such curve, though single readings can be large; an effect the other way counts as inactive or inconclusive. Unless noted, % is set by controls: 0 for no effect and ±100 for the full control effect.

What do the screens show for `CC(C)CC(=O)NN(C)c1nc(-c2ccccc2)nnc1C(F)(F)F`?
KB-V1 cytotox: inactive; HT1080 IDH1KD tx: -1%; HT1080-NT tox: 3%; KB-3-1 cytotox: inactive; IL-1B inflam inh: 17

Results for COc1cc(OC)nc(Nc2nc(C(N)c3ccccc3)cs2)n1 (stereo not given) ?
KB-V1 cytotox: inactive; HT1080 IDH1KD tx: -12%; HT1080-NT tox: -22%; KB-3-1 cytotox: inactive; IL-1B inflam inh: -56*

How did CCOC(=O)c1ccccc1NC(=O)c1ccc2nccnc2c1 do in these assays?
KB-V1 cytotox: inactive; HT1080 IDH1KD tx: 4%; HT1080-NT tox: 13%; KB-3-1 cytotox: inconclusive; IL-1B inflam inh: 14

Results for Cc1cccc(C)c1NC(=O)C(c1ccc(C(F)(F)F)cc1)n1c(=O)c(-c2cc3ccccc3[nH]2)nc2ccccc21 (stereo not given) ?
KB-V1 cytotox: inactive; HT1080 IDH1KD tx: 21µM*; HT1080-NT tox: inconclusive; KB-3-1 cytotox: inactive; IL-1B inflam inh: 90

How did Nc1nc(Sc2c([N+](=O)[O-])cc(C(F)(F)F)cc2[N+](=O)[O-])n[nH]1 do in these assays?
KB-V1 cytotox: inactive; HT1080 IDH1KD tx: inconclusive; HT1080-NT tox: inconclusive; KB-3-1 cytotox: inactive; IL-1B inflam inh: -100*

Results for O=C(Cc1n[nH]c(=O)[nH]c1=O)N/N=C/CCc1ccccc1 ?
KB-V1 cytotox: inactive; HT1080 IDH1KD tx: 0%; HT1080-NT tox: 0%; KB-3-1 cytotox: inactive; IL-1B inflam inh: 0

How did CCCCSc1nnc(CCNC(=O)OC(C)(C)C)o1 do in these assays?
KB-V1 cytotox: inactive; HT1080 IDH1KD tx: 5%; HT1080-NT tox: 3%; KB-3-1 cytotox: inactive; IL-1B inflam inh: 9

Results for COc1ccc2c(c1)OC[C@H]1[C@H]2N2C(=O)c3cc(C)ccc3NC(=O)[C@@]2(C)[C@H]1c1ccccc1 ?
KB-V1 cytotox: inactive; HT1080 IDH1KD tx: -17%; HT1080-NT tox: inconclusive; KB-3-1 cytotox: inactive; IL-1B inflam inh: inconclusive

Results for Cc1cccc(C)c1NC(=O)Cn1c(=O)n(CCCS(=O)(=O)C2CCCCC2)c(=O)c2ccccc21 ?
KB-V1 cytotox: inactive; KB-3-1 cytotox: inactive

How did COc1cccc(Nc2nc(C(N)c3ccccc3)cs2)n1 (stereo not given) do in these assays?
KB-V1 cytotox: inactive; HT1080 IDH1KD tx: inconclusive; HT1080-NT tox: inconclusive; KB-3-1 cytotox: inactive; IL-1B inflam inh: -71*

What do the screens show for `O=C(c1sc2ccccc2c1Cl)N(Cc1ccccc1)C1CCS(=O)(=O)C1` (stereo not given)?
KB-V1 cytotox: 21µM*; HT1080 IDH1KD tx: -1%; HT1080-NT tox: 0%; KB-3-1 cytotox: inactive; IL-1B inflam inh: -7

What do the screens show for `FC(F)(F)c1ccc(NC(=S)NCc2ccccc2)cc1`?
KB-V1 cytotox: inconclusive; HT1080 IDH1KD tx: inconclusive; HT1080-NT tox: inconclusive; KB-3-1 cytotox: inactive; IL-1B inflam inh: -62*

How did Cc1cccc(NC(=O)Nc2nnc(N(C)Cc3ccccc3)s2)c1 do in these assays?
KB-V1 cytotox: inactive; KB-3-1 cytotox: inactive

Results for C[C@]12C=CC(=O)C=C1CC[C@@H]1[C@@H]2[C@@H](O)C[C@@]2(C)[C@H]1CC[C@]2(O)C(=O)COC(=O)CCC(=O)NCCc1ccc(O)cc1 ?
KB-V1 cytotox: inactive; HT1080 IDH1KD tx: inconclusive; HT1080-NT tox: inconclusive; KB-3-1 cytotox: inactive; IL-1B inflam inh: -56*

Results for COC(=O)C1C=CC(OC2OC(COC(C)=O)C(OC(C)=O)C(OC(C)=O)C2OC(C)=O)n2c(=O)n(-c3ccccc3)c(=O)n21 (stereo not given) ?
KB-V1 cytotox: 5.2µM*; HT1080 IDH1KD tx: 5.8µM*; HT1080-NT tox: inconclusive; KB-3-1 cytotox: inconclusive; IL-1B inflam inh: -10

Results for O=C(NCCc1ccccc1)[C@@H]1CC=C[C@@H]2CCN(Cc3ccc(Cl)c(Cl)c3)C(=O)[C@@H]21 ?
KB-V1 cytotox: 16µM*!; HT1080 IDH1KD tx: -29%; HT1080-NT tox: -22%; KB-3-1 cytotox: inconclusive; IL-1B inflam inh: 0

Assay outcomes (PubChem)
